Laboratory results as given in the supplement of paper PMC7801607.

Assays:
CHO = test: % viability of CHO cells (MTT); higher = less toxic; conditions: 48 h
Method in brief: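 CHO cells seeded at 10^6 cells/well were exposed to compound at 2 or 20 µM for 48 h. Survival, as percent of untreated cells, was measured with the colorimetric tetrazolium (MTT) assay.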

HepG2-A16-CD81 = test: % inhibition of HepG2 viability (CellTiter-Glo); higher = more toxic; conditions: 5 µM;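 further: HepG2-A16-CD81 hepatoma cells plated as in the liver-stage assay but without sporozoites, with DMSO wells as negative and 25 µM puromycin as positive control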
[1] = tested on: Plasmodium falciparum NF54 stage IV/V gametocytes; test: % inhibition of gametocyte viability (PrestoBlue); higher = more inhibition; conditions: 48 h
Method in brief: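 Compound was tested at 1 or 5 µM against Stage IV/V NF54 gametocytes plated at 100 µL/well (2% gametocytaemia, 5% haematocrit). After 48 h of stationary, hypoxic incubation at 37 °C, 10 µL PrestoBlue was added for 2 h before reading 612 nm fluorescence from 70 µL of transferred supernatant. Gametocyte viability inhibition, as a percentage, was scaled against vehicle and kill controls from a single run.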

[2] = tested on: Plasmodium falciparum NF54 asexual blood stage; test: % inhibition of asexual blood stage proliferation (pLDH); higher = more inhibition; conditions: 72 h
Method in brief: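 In 96-well plates, compound at 2 or 20 µM was added to Plasmodium falciparum NF54 ring-stage cultures (1% haematocrit, 2% parasitaemia). Plates were incubated for 72 h at 37 °C in 4% CO2, 3% O2 and 93% N2, and survival was then read at 620 nm using the parasite lactate dehydrogenase assay. Inhibition of asexual proliferation, expressed as a percentage, was normalised to controls.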

[3] = tested on: Plasmodium falciparum NF54 stage IV/V gametocytes; test: % inhibition of gametocyte viability (ATP bioluminescence); higher = more inhibition; conditions: 24 h
Method in brief: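 Density gradients were used to enrich stage IV/V NF54 gametocytes, which were then seeded into 96-well plates at 30,000 per well with compound at 1 or 5 µM. The plates were incubated at 37 °C for 24 h, and ATP was measured with the Promega BacTiter Glo bioluminescence system. Percent inhibition of gametocyte viability was normalised to the plate controls from a single run.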

[4] = tested on: Plasmodium falciparum NF54 stage IV/V gametocytes; test: % inhibition of gametocyte viability (luciferase reporter); higher = more inhibition; conditions: 48 h
Method in brief: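 Stage IV/V gametocytes of the NF54-Pfs16-GFP-Luc line (2% gametocytaemia, 2% haematocrit) were exposed to compound at 1 or 5 µM. Incubation was 48 h at 37 °C, stationary and hypoxic. Luminescence was read on 30 µL lysate plus 30 µL Promega luciferin substrate on a GloMax-Multi+ reader with 10 s integration. Percent inhibition was normalised to DMSO and kill controls from a single run.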

SMILES	% viability of CHO cells (CHO; 2 µM) [%]	% viability of CHO cells (CHO; 20 µM) [%]	% inhibition of HepG2 viability (HepG2-A16-CD81) [%]	% inhibition of gametocyte viability ([1]; 1 µM) [%]	% inhibition of gametocyte viability ([1]; 5 µM) [%]	% inhibition of asexual blood stage proliferation ([2]; 2 µM) [%]	% inhibition of asexual blood stage proliferation ([2]; 20 µM) [%]	% inhibition of gametocyte viability ([3]; 1 µM) [%]	% inhibition of gametocyte viability ([3]; 5 µM) [%]	% inhibition of gametocyte viability ([4]; 1 µM) [%]	% inhibition of gametocyte viability ([4]; 5 µM) [%]
C=C(C)[C@@H]1CC[C@]2(C(=O)O)CC[C@]3(C)[C@H](CC[C@@H]4[C@@]5(C)CC[C@H](O)C(C)(C)[C@@H]5CC[C@]43C)[C@@H]12	98.8	111	27.7	26.9	19.3	36.2	67.2	12.2	8.94	3.4	< 0
COc1cc(Cc2cc(N)nc(N)n2)cc(OC)c1OC	107	103	4.91	< 0	< 0	43.4	50.8	< 0	< 0	< 0	< 0
CCN(CC)CCn1c(=N)n(CC(O)COc2ccc(Cl)cc2Cl)c2ccccc21 (stereo not given)	98.9	0.284	2.98	< 0	< 0	95.4	101	82.2	90.7	< 0	91.6
O=C(NCc1ccc2c3c(cccc13)C(=O)N2)c1cccs1	135	156	1.86	< 0	< 0	6.3	16	< 0	< 0	< 0	16.9
C[C@H](NC(CC(=O)c1ccccc1C(F)(F)F)C(=O)O)c1ccccc1 (stereo not given in full)	119	58.9	0.323	20.3	77.3	34.4	108	11.3	35.8	< 0	56.4
Cc1cc(C)n(O)c(=O)c1	108	109	-0.333	< 0	3.7	-9.1	4.56	< 0	3.75	< 0	< 0
COc1ccc2c(c1OC)C(=O)OC2C1c2c(cc3c(c2OC)OCO3)CCN1C (stereo not given)	102	-0.468	3.76	< 0	5.61	42.6	68.3	< 0	< 0	2.79	9.42
CN(C(=O)C1(c2ccc(Cl)cc2)CCC1)c1ccccc1	105	102	-4.47	17.1	17.3	10.7	59	< 0	< 0	< 0	1.35
O=S(=O)(NCB(O)O)c1ccc(-c2nnn[nH]2)cc1C(F)(F)F	86.3	66.1	3.27	18	9.79	29.1	28.6	< 0	< 0	1.13	3.64
Cn1c2ccccc2c(=O)c2c(O)cccc21	229	55	-9.48	26.6	21.6	20.3	11	6.28	< 0	7.24	< 0
